The full ranking holds about 18,000 sequences; the median of “TetR repression strength (sort-seq, GFP reporter)” is about 0.23, and the highest 2% start at about 0.68. Many of the other results were omitted from the sample, so the highest values are more common in it than they were.

Sequence of TetR (class B, Tn10) (P04483 whole entry): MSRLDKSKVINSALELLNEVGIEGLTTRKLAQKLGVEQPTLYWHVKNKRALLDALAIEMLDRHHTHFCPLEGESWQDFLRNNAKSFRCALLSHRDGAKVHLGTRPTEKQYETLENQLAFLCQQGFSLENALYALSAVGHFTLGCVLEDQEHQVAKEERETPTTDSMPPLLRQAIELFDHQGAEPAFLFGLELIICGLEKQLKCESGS

The assay has as its target TetR (class B, Tn10) (UniProt P04483). The assay is described as follows: TetR repression strength (sort-seq, GFP reporter) (relative to tetO2 = 1); higher = stronger repression. The note with it: E. coli. The method in brief: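 E. coli SIG10-MAX carried a low-copy plasmid library with eight randomized operator positions between a constitutive promoter and sfGFP, with TetR constitutively expressed. Cells grew 5 h at 37 °C in LB with 50 µg/mL chloramphenicol, then 10^6 cells were FACS-sorted into 13 fluorescence bins, each Illumina-sequenced. Repression strength is the top bin index plus one minus the read-weighted mean bin, divided by the wild-type operator value. Three independent transformations; variants with ≥30 reads in all replicates and CV ≤0.5 were averaged.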
With TCCCTATCAGTGAAGGAGA, the TetR repression strength is 0.51.

Consider TCCCCTTAAGTGGTAGAGA, for which the TetR repression strength turned out to be 0.201.

In the case of TCCCGGAGAGTATCAGAGA, the TetR repression strength is 0.893.

The sequence TCCCACGTAGTCAATGAGA gave a TetR repression strength of 0.157.

For the sequence TCCCTGAGAGTCGAAGAGA, the TetR repression strength amounted to 1.18.

The sequence TCCCTGGGAGTTAGAGAGA gave a TetR repression strength of 0.832.

TCCCACATAGTATGTGAGA came in with a TetR repression strength of 1.23.

As to TCCCATTTAGTCTATGAGA, the TetR repression strength came out at 0.279.

In the case of TCCCAGACAGTGATAGAGA, the TetR repression strength was 0.384.

Sequence TCCCTTAAAGTGCTCGAGA returned a TetR repression strength of 0.747.

The sequence TCCCATCCAGTGCTTGAGA returned a TetR repression strength of 0.267.

As for TCCCGTCGAGTGAGAGAGA, the TetR repression strength came out at 0.396.

In turn, TCCCATTGAGTCCTAGAGA returned a TetR repression strength of 0.304.

As to TCCCTGGCAGTTTGCGAGA, the TetR repression strength stood at 0.65.

For TCCCGATGAGTATGTGAGA, the TetR repression strength amounted to 0.366.

In turn, TCCCTGAGAGTGATCGAGA returned a TetR repression strength of 0.0416.

The sequence TCCCGGGTAGTCGGTGAGA yielded a TetR repression strength of 0.237.

The sequence TCCCTGCAAGTACCTGAGA showed a TetR repression strength of 0.308.

For the sequence TCCCATTAAGTGAACGAGA, the TetR repression strength was 0.253.

TCCCGGGAAGTAGGCGAGA displayed a TetR repression strength of 0.849.

In turn, TCCCGGCTAGTCACTGAGA had a TetR repression strength of 0.256.

TCCCGGGTAGTGACGGAGA showed a TetR repression strength of 0.181.

For the sequence TCCCTCGGAGTGGGTGAGA, the TetR repression strength amounted to 0.988.

Sequence TCCCTTATAGTACAGGAGA displayed a TetR repression strength of 0.103.

Sequence TCCCTCGTAGTCTGCGAGA displayed a TetR repression strength of 0.447.

TCCCTAACAGTCGGCGAGA returned a TetR repression strength of 0.163.

For the sequence TCCCCTTGAGTGTAAGAGA, the TetR repression strength was 0.558.

TCCCTGTCAGTGCCAGAGA gave a TetR repression strength of 0.324.

Sequence TCCCCGGCAGTGGTGGAGA yielded a TetR repression strength of 0.25.

As for TCCCTATGAGTTGAAGAGA, the TetR repression strength came to 0.326.

For the sequence TCCCCGGCAGTCTGCGAGA, the TetR repression strength stood at 0.266.

Turning to TCCCAGCTAGTTTCTGAGA, the TetR repression strength stood at 0.207.

Sequence TCCCTAACAGTGATAGAGA came in with a TetR repression strength of 0.816.

In the case of TCCCGATGAGTCAGGGAGA, the TetR repression strength was found to be 0.174.

Turning to TCCCAAGTAGTCAATGAGA, the TetR repression strength was 0.663.

The sequence TCCCGTTCAGTACGCGAGA showed a TetR repression strength of 0.912.

The sequence TCCCTTTCAGTCGAGGAGA came in with a TetR repression strength of 0.369.

With TCCCAGGGAGTCAGTGAGA, the TetR repression strength came out at 0.319.

TCCCATCTAGTCCGTGAGA had a TetR repression strength of 0.174.

TCCCAACAAGTGGATGAGA: the TetR repression strength is 0.243.

As for TCCCCCTAAGTGATAGAGA, the TetR repression strength came out at 0.442.

With TCCCGCGGAGTGGCGGAGA, the TetR repression strength came to 0.119.

Consider TCCCACTCAGTGATAGAGA, for which the TetR repression strength is 0.701.

For the sequence TCCCCCTGAGTAGGCGAGA, the TetR repression strength was determined as 0.179.

In turn, TCCCGAGGAGTGTTCGAGA displayed a TetR repression strength of 0.224.

In turn, TCCCTATCAGTTACAGAGA had a TetR repression strength of 0.707.

TCCCTATGAGTAGTAGAGA: the TetR repression strength is 0.204.

For TCCCTATGAGTGGCCGAGA, the TetR repression strength came to 0.402.

In the case of TCCCCAGGAGTCTAGGAGA, the TetR repression strength stood at 0.284.

Regarding TCCCGGGTAGTCTGAGAGA, the TetR repression strength was 0.147.

TCCCTGCGAGTGGAGGAGA returned a TetR repression strength of 1.08.

In the case of TCCCGGGCAGTATTCGAGA, the TetR repression strength was 0.136.

TCCCTGAGAGTCGATGAGA yielded a TetR repression strength of 0.237.

Sequence TCCCCTAAAGTGAAGGAGA showed a TetR repression strength of 0.721.

In the case of TCCCGTCAAGTGCCGGAGA, the TetR repression strength worked out at 0.325.

For TCCCCCCGAGTGCTGGAGA, the TetR repression strength came out at 0.344.

As for TCCCACATAGTCTTTGAGA, the TetR repression strength turned out to be 0.244.

TCCCGGACAGTTGGGGAGA: the TetR repression strength is 0.922.

TCCCGTATAGTCTGGGAGA came in with a TetR repression strength of 0.198.

As for TCCCGTTGAGTCGGCGAGA, the TetR repression strength worked out at 0.157.

With TCCCGGTAAGTAGGCGAGA, the TetR repression strength is 1.05.

Regarding TCCCTTCCAGTTCTTGAGA, the TetR repression strength was determined as 0.472.

On to TCCCGGGTAGTGGTGGAGA, for which the TetR repression strength worked out at 0.277.

With TCCCTATCAGTGGCGGAGA, the TetR repression strength came to 0.715.

TCCCACCGAGTGAGAGAGA: the TetR repression strength is 0.43.

TCCCTGGGAGTCGAAGAGA showed a TetR repression strength of 0.196.

Turning to TCCCTCTCAGTGATGGAGA, the TetR repression strength is 0.546.

On to TCCCAGCTAGTGACCGAGA, for which the TetR repression strength was 0.694.

In turn, TCCCTACGAGTCCTCGAGA gave a TetR repression strength of 1.14.

Take TCCCTTTCAGTGTTAGAGA: the TetR repression strength amounted to 0.459.

TCCCGTTTAGTAGTTGAGA gave a TetR repression strength of 0.028.

As to TCCCTTCCAGTTTCAGAGA, the TetR repression strength is 0.819.

Turning to TCCCGGGCAGTCTGAGAGA, the TetR repression strength is 0.179.

TCCCTGTCAGTGATTGAGA: the TetR repression strength turned out to be 0.592.

The sequence TCCCATTTAGTCGGAGAGA returned a TetR repression strength of 0.231.

Consider TCCCGTCGAGTAAGTGAGA, for which the TetR repression strength was 0.219.

TCCCGCCAAGTCCGGGAGA: the TetR repression strength was 0.21.

TCCCATTGAGTTCGAGAGA gave a TetR repression strength of 0.29.

Turning to TCCCCCCCAGTCGATGAGA, the TetR repression strength turned out to be 0.409.

As to TCCCTCGGAGTCTGTGAGA, the TetR repression strength is 0.215.

Take TCCCTTTTAGTGTGGGAGA: the TetR repression strength was determined as 0.317.

In turn, TCCCTTCGAGTTCTCGAGA returned a TetR repression strength of 0.207.

TCCCGCACAGTTATAGAGA showed a TetR repression strength of 0.275.

In turn, TCCCGAGTAGTTATCGAGA registered a TetR repression strength of 0.34.

In turn, TCCCGAGTAGTTAAGGAGA registered a TetR repression strength of 0.21.

The sequence TCCCTAAGAGTTGGTGAGA had a TetR repression strength of 0.137.

TCCCCGTCAGTAGGCGAGA gave a TetR repression strength of 0.243.

TCCCCTTCAGTACGAGAGA: the TetR repression strength turned out to be 0.251.

In turn, TCCCGGCTAGTACGGGAGA came in with a TetR repression strength of 0.244.

Regarding TCCCGGTTAGTGCAAGAGA, the TetR repression strength came out at 0.415.

For TCCCCCTGAGTCATTGAGA, the TetR repression strength is 0.526.

With TCCCTGGCAGTTTTTGAGA, the TetR repression strength was found to be 0.196.

TCCCTCGAAGTGATCGAGA returned a TetR repression strength of 0.343.

Take TCCCGTCGAGTAGGGGAGA: the TetR repression strength was 0.127.

TCCCCGCTAGTTAAGGAGA yielded a TetR repression strength of 0.755.

In turn, TCCCGAGAAGTGCAGGAGA had a TetR repression strength of 0.173.

TCCCGTTCAGTGATAGAGA gave a TetR repression strength of 0.819.

For the sequence TCCCAGCGAGTTACAGAGA, the TetR repression strength is 0.238.

Sequence TCCCGTCCAGTGCTTGAGA gave a TetR repression strength of 0.915.

TCCCTACCAGTGATTGAGA came in with a TetR repression strength of 0.511.

In turn, TCCCAGCGAGTGCAAGAGA came in with a TetR repression strength of 0.364.

Sequence TCCCGAGCAGTGATGGAGA came in with a TetR repression strength of 0.371.

In turn, TCCCTACCAGTCGCGGAGA returned a TetR repression strength of 0.967.

For the origin of these results see a collection of fitness landscapes (doi:10.1038/s41467-024-54723-y).
